Reference: the supplement of paper PMC6555819

Tests used:
Test in all cases: PBM binding z-score (relative to random genomic background probes); higher = stronger binding; sequences stand for … in GC…GCGATTGACAGCGTAGAATGAAGG
[1] = tested on: RARb homodimer (NR concentration 270 nM)
Summary of the method: (§1)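 Probes were double-stranded and carried 34-nt variable regions with direct-repeat seeds, single-nucleotide variants, half-site ablations and random human genomic background sequences, printed on custom Agilent 4×180K protein-binding microarrays. Arrays were incubated 1 h with ligand-free nuclear receptor dimers in PBS pH 7.4, 2% milk, 0.02% Triton X-100, 1 mM DTT, 0.2 mg/mL BSA and 0.4 mg/ml salmon testes DNA. Antibodies against each partner (one per run) detected binding, and scanned fluorescence was regression-normalized. Binding z-scores use the random background probes as reference.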

[2] = tested on: RARg:RXRa (NR concentration 270 nM, RXRa partner concentration 90 nM)
Summary of the method: as §1

[3] = tested on: RARg homodimer (NR concentration 270 nM)
Summary of the method: as §1

[4] = tested on: RXRa DBDmut IVT, anti-RXR (DBD mutation: RXRa K156A/R161A, NR concentration 90 nM)
Summary of the method: as §1

[5] = tested on: RXRa homodimer (NR concentration 180 nM)
Summary of the method: as §1

[6] = tested on: THRa:RXRa (NR concentration 90 nM, RXRa partner concentration 90 nM)
Summary of the method: as §1

[7] = tested on: THRa homodimer (NR concentration 90 nM)
Summary of the method: as §1

[8] = tested on: VDR homodimer (NR concentration 270 nM)
Summary of the method: as §1

Sequence | PBM binding z-score [1] | PBM binding z-score [2] | PBM binding z-score [3] | PBM binding z-score [4] | PBM binding z-score [5] | PBM binding z-score [6] | PBM binding z-score [7] | PBM binding z-score [8]
GCGACTGGGGCATCAGCAAGTTACCATAACTTAA | -0.0103 | 0.142 | 0.0409 | -0.018 | 0.208 | -0.53 | -0.605 | -0.296
AGAACGACGGCACGCTGAGTTGATAGCAGAGTAG | -0.983 | -0.171 | -0.213 | -0.569 | -0.1 | -0.601 | -1.14 | -0.198
CGAACTAAGTCAAGGACAGTGAATCTCCGCACGC | 0.164 | 0.0358 | 0.274 | 0.417 | -0.164 | 1.45 | 1.12 | -0.0534
GCGAATGGGGCAAAGCAGGTTACCATAAGGTTGG | 1.06 | 0.565 | 0.52 | -0.201 | 0.442 | 3.12 | 0.0667 | -0.552
ACTAGTTGGTCCGCTGAGGTCACACACAATTCGG | 3.85 | 3.69 | 2.81 | 1.37 | 3.71 | 4.4 | 5.42 | 4.08
AGAACGAGGGCACGCTGAGTTCATAGCAGAGTAG | 2.79 | 4.31 | 3.34 | 3.17 | 3.08 | 3.31 | 0.849 | 7.01
CGTCCAAGGTCAAGGTCCGTGAAAGAGACTCGAA | 4.19 | 6.16 | 6.84 | 3.57 | 5.96 | 3.82 | 2.69 | 2.27
CGCGAAAGGTCGTGCTCAGGTGAGTATACCAAAC | 3.1 | 5.55 | 4.27 | 2.19 | 5.98 | 4.17 | 1.26 | 1.18
TCTTGTAGATCAATAGAGGTTGAGAAAGTGCGCT | -0.259 | 0.00331 | -0.196 | 0.738 | 0.307 | 0.629 | -0.723 | -0.179
CCAGACAGGTAAAAGGTAACTCAGTCTGGTACGC | 0.19 | 0.33 | 0.29 | -0.178 | 1.09 | 0.372 | -0.238 | 0.202
AGCATGAGGTTATACGTAGATCAGGGAAGAAAGT | 0.998 | 1.64 | 1.3 | 1.63 | 1.8 | 2.11 | 0.665 | 0.812
ACTGACAGGTGAGTGAAGGTAACTCAGCTGGACG | 0.153 | 0.285 | 0.606 | -0.285 | 0.3 | 1.74 | -0.42 | -0.23
TTACCAAGGTGAAAGGTCGTCGATGCACGCCTTG | 2.78 | 4.43 | 2.22 | 0.201 | 6.2 | 3.55 | 0.956 | 0.709
TCATATAGTTAAAAGGTGAAAGTCGGTGTGGTAA | 1.92 | 1.69 | 0.989 | 1.66 | 2.31 | 1.6 | 0.712 | 0.721
TCGAGTAGGTTAGTCGGGCCATTCAGCCAACATA | -0.0179 | -0.285 | -0.251 | -0.153 | -0.135 | 0.516 | -0.252 | -0.149
ATCTCTAGGTAAAGTTCACTGAAAGATCGATAGA | 3.34 | 3.14 | 3.42 | 2.2 | 2.82 | 1.95 | 0.46 | 3.79
CCTATTAGATGACCATAAGGGCAACCGAAGCTCG | 1.98 | 1.02 | 1.2 | 0.541 | 0.88 | 1.69 | 1.19 | 0.819
GCATATAGGTAATACAAGGTGAAAGTTCGATTGT | 1.57 | 0.972 | 0.602 | 0.513 | 1.5 | 4.27 | 1.28 | 0.723
CATACTAGGTCACAGAGGTCAAAGTCCGTGCGTA | 5.73 | 7.31 | 7.56 | 3.27 | 7.91 | 4.72 | 3.18 | 6.84
GATAGAGGGTCAGCTAGAGGCCAGAGTATGGAAA | 3.28 | 6.38 | 4.5 | 0.579 | 3.71 | 2.39 | -0.103 | 0.387
AGTCAAAGTTCAAGACGAGGTAACGTAAAGCACG | 3.6 | 5.81 | 6.02 | 3.8 | 4.59 | 3.9 | 0.783 | 2.85
CGAACTCGGTCAAGGACAGTGAATCTCCGCACGC | 1.7 | 1.95 | 2.98 | 0.656 | 0.345 | 2.15 | 1.37 | 0.261
GCTAGTTGGTCAGTAAAAGGTCACATACCGGTCG | 5.15 | 5.2 | 4.75 | 0.819 | 4.95 | 3.52 | 1.86 | 1.74
CCTACTGGGCCACGAAAAGTCATTGATTCAGTGA | 0.476 | 0.154 | 0.301 | -0.296 | -0.0607 | -0.0481 | -0.645 | -0.412
CCTCGGAGGGCAACAGGAGGTCAGAGCTGCCAGA | 3.73 | 5.71 | 4.23 | 0.315 | 3.16 | 3.26 | 0.313 | 1.22
CCGACTGGAGCAGAAAGGTTACCATACCATCCGG | 2.03 | 1.32 | 0.946 | -0.179 | 1.8 | 0.977 | -0.2 | 0.282
TAGCCTAGATCATTGGGCCAGTATAGTACGCATC | -0.608 | -0.554 | -0.194 | -0.443 | -0.398 | -0.832 | -0.488 | -0.283
GCATATAGGTAATACAAGGGGAAAGTCCGATTGT | -0.0469 | 0.247 | 0.368 | 0.734 | 0.3 | 1.94 | -0.473 | 0.0263
